Measured values: PubChem BioAssay AID1159580 (chemical genetic matrix, 2015)
Hit rate of the full screen: of about 5,500 compounds, about 2,000 (36%) were called active. Not shown: some 18% with an inconclusive outcome. No stated cut-off is given here; in the data, active means normalized growth mostly below about 0.91 (no sharp cut-off); inconclusive means no clear call, values can overlap the other calls; inactive means mostly above about 0.92. Some of the results follow.

Test: chemical genetic growth profiling, strain panel (AID 1159580);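 further: tested at 20 µM; growth read once vehicle control cultures reached saturation at 30 °C; 1 = growth at the plate median or of vehicle wells; lower values mean less growth of the strain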
Conditions: growth OD

Measured: normalized growth

OCc1ccccc1O
inactive: S. cerevisiae deletion strains, locus YKL068W, hits give low values 0.994 | S. cerevisiae deletion strains, locus YKL085W, strain MDH1 (second series), hits give low values 0.992 | S. cerevisiae deletion strains, locus YKL085W, strain MDH1, hits give low values 0.992 | S. cerevisiae deletion strains, locus YKL160W, strain elf1, hits give low values 1.04 | S. cerevisiae deletion strains, locus YKL190W, strain CNB1, hits give low values 1.01 | S. cerevisiae deletion strains, locus YKR001C, strain vps1, hits give low values 0.989 | S. cerevisiae deletion strains, locus YKR026C, strain gcn3, hits give low values 1.02 | S. cerevisiae deletion strains, locus YKR091W, strain srl3, hits give low values 1.01 | S. cerevisiae deletion strains, locus YLL001W, strain dnm1, hits give low values 1.01 | S. cerevisiae deletion strains, locus YLL026W, hits give low values 1 | S. cerevisiae deletion strains, locus YLL041C, strain sdh2, hits give low values 1.01 | S. cerevisiae deletion strains, locus YLR027C, strain aat2, hits give low values 1.02 | S. cerevisiae deletion strains, locus YLR039C, strain RIC1, hits give low values 0.988 | S. cerevisiae deletion strains, locus YLR058C, strain SHM2, hits give low values 1.02 | S. cerevisiae deletion strains, locus YLR102C, strain apc9, hits give low values 0.981 | S. cerevisiae deletion strains, locus YLR113W, strain HOG1, hits give low values 1.03 | S. cerevisiae deletion strains, locus YLR221C, strain rsa3, hits give low values 1.02 | S. cerevisiae deletion strains, locus YLR258W, strain gsy2, hits give low values 1.02 | S. cerevisiae deletion strains, locus YLR262C, strain YPT6 (second series), hits give low values 1.06 | S. cerevisiae deletion strains, locus YLR262C, strain YPT6, hits give low values 1.04 | S. cerevisiae deletion strains, locus YLR268W, strain sec22, hits give low values 0.969 | S. cerevisiae deletion strains, locus YLR320W, strain mms22, hits give low values 1.02 | S. cerevisiae deletion strains, locus YLR330W, strain CHS5, hits give low values 1.01 | S. cerevisiae deletion strains, locus YLR342W, strain FKS1 (second series), hits give low values 1.01 | S. cerevisiae deletion strains, locus YLR342W, strain FKS1, hits give low values 1.03 | S. cerevisiae deletion strains, locus YLR357W, strain rsc2, hits give low values 1.08 | S. cerevisiae deletion strains, locus YLR370C, strain arc18, hits give low values 1.01 | S. cerevisiae deletion strains, locus YLR371W, strain rom2, hits give low values 0.989 | S. cerevisiae deletion strains, locus YLR384C, strain iki3, hits give low values 1.01 | S. cerevisiae deletion strains, locus YLR418C, strain cdc73, hits give low values 0.962 | S. cerevisiae deletion strains, locus YML016C, strain PPZ1, hits give low values 1.02 | S. cerevisiae deletion strains, locus YML032C, strain rad52, hits give low values 0.979 | S. cerevisiae deletion strains, locus YML120C, strain ndi1, hits give low values 1.01 | S. cerevisiae deletion strains, locus YML124C, strain tub3, hits give low values 0.997 | S. cerevisiae deletion strains, locus YMR058W, strain fet3, hits give low values 1.02 | S. cerevisiae deletion strains, locus YMR078C, strain ctf18, hits give low values 0.993 | S. cerevisiae deletion strains, locus YMR125W, strain sto1, hits give low values 1.01 | S. cerevisiae deletion strains, locus YMR129W, hits give low values 1.03 | S. cerevisiae deletion strains, locus YMR205C, strain PFK2, hits give low values 1.03 | S. cerevisiae deletion strains, locus YMR223W, strain ubp8, hits give low values 0.994 | S. cerevisiae deletion strains, locus YMR231W, strain pep5, hits give low values 1.01 | S. cerevisiae deletion strains, locus YMR263W, strain SAP30, hits give low values 1.02 | S. cerevisiae deletion strains, locus YMR307W, strain GAS1, hits give low values 1.01 | S. cerevisiae deletion strains, locus YNL067W, strain RPL9B, hits give low values 1.01 | S. cerevisiae deletion strains, locus YNL071W, strain lat1, hits give low values 1.04 | S. cerevisiae deletion strains, locus YNL128W, strain TEP1, hits give low values 1.02 | S. cerevisiae deletion strains, locus YNL153C, strain GIM3, hits give low values 1.01 | S. cerevisiae deletion strains, locus YNL183C, strain NPR1, hits give low values 1 | S. cerevisiae deletion strains, locus YNL209W, strain ssb2, hits give low values 1.02 | S. cerevisiae deletion strains, locus YNL233W, strain BNI4, hits give low values 1.01 | S. cerevisiae deletion strains, locus YNL248C, strain rpa49, hits give low values 1.04 | S. cerevisiae deletion strains, locus YNL250W, strain rad50, hits give low values 0.986 | S. cerevisiae deletion strains, locus YNL271C, strain bni1, hits give low values 0.98 | S. cerevisiae deletion strains, locus YNL298W, strain CLA4, hits give low values 0.981 | S. cerevisiae deletion strains, locus YNL307C, strain MCK1, hits give low values 0.989 | S. cerevisiae deletion strains, locus YNL322C, strain KRE1 (second series), hits give low values 1.03 | S. cerevisiae deletion strains, locus YNL322C, strain KRE1, hits give low values 1.01 | S. cerevisiae deletion strains, locus YNR049C, strain mso1, hits give low values 1.02 | S. cerevisiae deletion strains, locus YNR052C, strain pop2, hits give low values 0.989 | S. cerevisiae deletion strains, locus YOL006C, strain TOP1, hits give low values 1.06 | S. cerevisiae deletion strains, locus YOL012C, strain htz1 0.829 | S. cerevisiae deletion strains, locus YOL147C, strain pex11, hits give low values 0.985 | S. cerevisiae deletion strains, locus YOR001W, strain rrp6, hits give low values 1.03 | S. cerevisiae deletion strains, locus YOR061W, strain CKA2, hits give low values 1.02 | S. cerevisiae deletion strains, locus YOR069W, strain VPS5, hits give low values 1.01 | S. cerevisiae deletion strains, locus YOR070C, strain gyp1, hits give low values 1.03 | S. cerevisiae deletion strains, locus YOR080W, strain dia2, hits give low values 1.02 | S. cerevisiae deletion strains, locus YOR083W, strain WHI5, hits give low values 1.02 | S. cerevisiae deletion strains, locus YOR106W, strain vam3, hits give low values 1.01 | S. cerevisiae deletion strains, locus YOR136W, strain idh2, hits give low values 0.992 | S. cerevisiae deletion strains, locus YOR144C, strain elg1, hits give low values 0.991 | S. cerevisiae deletion strains, locus YOR184W, strain ser1, hits give low values 0.984 | S. cerevisiae deletion strains, locus YOR231W, strain MKK1, hits give low values 1.03 | S. cerevisiae deletion strains, locus YOR265W, strain rbl2, hits give low values 1 | S. cerevisiae deletion strains, locus YOR270C, strain vph1, hits give low values 1.03 | S. cerevisiae deletion strains, locus YOR290C, strain snf2, hits give low values 1.01 | S. cerevisiae deletion strains, locus YOR316C, strain cot1, hits give low values 0.996 | S. cerevisiae deletion strains, locus YPL051W, strain arl3, hits give low values 1.03 | S. cerevisiae deletion strains, locus YPL078C, strain atp4, hits give low values 1.02 | S. cerevisiae deletion strains, locus YPL106C, strain sse1, hits give low values 1.07 | S. cerevisiae deletion strains, locus YPL240C, strain hsp82, hits give low values 1.01 | S. cerevisiae deletion strains, locus YPL241C, strain CIN2, hits give low values 1.01 | S. cerevisiae deletion strains, locus YPL256C, strain CLN2, hits give low values 1.07 | S. cerevisiae deletion strains, locus YPR119W, strain clb2, hits give low values 0.986 | S. cerevisiae deletion strains, locus YPR141C, strain kar3, hits give low values 0.992 | S. cerevisiae deletion strains, locus YPR163C, strain tif3, hits give low values 0.994 | S. cerevisiae deletion strains, locus YPR167C, strain met16, hits give low values 0.989 | S. cerevisiae deletion strains, strain wtn01, hits give low values 0.973 | S. cerevisiae strains, strain wild type, hits give low values 1.01
